Bioassay records as filed in PubChem.
KCNQ2 inh: rat KCNQ2 potassium channel inhibitors, primary screen, cell-based, CHO-K1, FluxOR thallium flux, B-score | Potassium voltage-gated channel subfamily KQT member 2 (Rattus norvegicus), O88943 | 20 min; active compounds read low | B-score at 10 µM | hit rate 1.1% among 310,000 | AID 2156, 2009;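 active = fluorescence ratio B-score at most minus 3 library SDs, with starting brightness B-score within 2 library SDs, cut at about -5.5 in these data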
KCNQ2 pot: potentiators of rat KCNQ2 potassium channel; Potassium voltage-gated channel subfamily KQT member 2 (Rattus norvegicus), O88943; B-score at 10 µM; CHO-K1 KCNQ2, FluxOR thallium flux fluorescence; active compounds read high; AID 2239, 2010; hit rate 0.54% among 310,000;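 active = fluorescence ratio B-score at least 3 SD of library B-scores, with initial fluorescence B-score within 3 of them, cut at about 5.3 in these data; same plate scores as AID 2156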;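 note: B-score of peak minus minimum over baseline fluorescence ratio after K+ and Tl+ stimulus; positive B-score means potentiation of KCNQ2 with more thallium influx and brighter signal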
* = called active by the depositor. This is a sample that favours compounds with a hit; in the whole collection about 1.6% have one here.

`Cc1ccc(C)c(NS(=O)(=O)c2ccc(-c3cnc(C4CC4)o3)cc2)c1` gave KCNQ2 inh -6.8* and KCNQ2 pot -6.8.
For O=C(CCCCCN1C(=O)[C@@H]2Cc3ccccc3CN2C1=O)Nc1cccc(F)c1 the results were KCNQ2 inh -5.8* and KCNQ2 pot -5.8.
Cc1ccccc1C(=O)N1CCC(C(=O)NC2CCCC2)CC1 was read as KCNQ2 inh inactive and KCNQ2 pot 0.01.
`CC1=C(C(=O)OCCc2ccccc2)C(c2ccsc2)NC(=O)N1C` (stereo not given) gave KCNQ2 inh inactive.
For O=c1c2cc(Cl)ccc2nc(-c2ccccc2Cl)n1O the results were KCNQ2 inh inactive and KCNQ2 pot 2.5.
Screening Cc1ccc(NC(=O)C(OC(=O)c2ccccc2Cl)c2ccccc2)cc1Cl (stereo not given) returned KCNQ2 inh inactive.
Cc1nc(C(=O)Nc2cccc(Cl)c2Cl)nn1-c1cc(OC(C)C)c(Cl)cc1Cl was read as KCNQ2 inh -6.3* and KCNQ2 pot -6.3.
For CCOc1ccc2[nH]c(=O)c(C(c3nnnn3Cc3ccco3)N3CCN(C)CC3)cc2c1 (stereo not given) the results were KCNQ2 inh inactive.
For COc1ccc(CNC(=O)C2CCN(S(=O)(=O)N3CCCCC3)CC2)c(OC)c1 the results were KCNQ2 inh inactive and KCNQ2 pot 0.45.
Cc1cccc(-c2nc(CN3CCCC(C(=O)NC4CCCCC4)C3)c(C)o2)c1 (stereo not given) was read as KCNQ2 inh inactive.
Screening Cc1ccccc1C(=O)NC(=S)Nc1ccc2[nH]c(=O)[nH]c2c1 returned KCNQ2 inh inactive.
`Cc1cc(C(=O)N2CCN(c3ccc([N+](=O)[O-])cc3)CC2)n[nH]1` gave KCNQ2 inh inactive.
CCOC(=O)C1(Cc2ccccc2)CCCN(Cc2ccc(OCCO)cc2)C1 (stereo not given) was read as KCNQ2 inh inactive and KCNQ2 pot 0.09.
For Cc1ccc(-c2nnc(SCc3ccc(C#N)cc3)n2Cc2ccco2)cc1 the results were KCNQ2 inh inactive.
CCOc1cc(C)c(S(=O)(=O)Nc2ccc3cn[nH]c3c2)cc1C was read as KCNQ2 inh inactive and KCNQ2 pot 0.03.
Screening OC(CCN1CCCCC1)(c1ccccc1)C1CCCCC1 (stereo not given) returned KCNQ2 inh inactive.
For CC(=O)c1ccc(NC(=O)/C(=C\c2cccs2)NC(=O)c2ccco2)cc1 the results were KCNQ2 inh inactive and KCNQ2 pot 0.5.
`CC1CCN(c2oc(Cc3cccc4ccccc34)nc2C#N)CC1` gave KCNQ2 inh -5.9* and KCNQ2 pot -5.9.
Screening O=C(O)CCCNc1c(C(=O)Nc2ccc(Cl)cc2)cc([N+](=O)[O-])cc1[N+](=O)[O-] returned KCNQ2 inh inactive.
Screening CC(Oc1ccccc1)C(=O)Nc1cccc(-c2nc3ccccc3[nH]2)c1 (stereo not given) returned KCNQ2 inh -5.6* and KCNQ2 pot -5.6.
COCCn1cnnc1SCC(=O)c1ccc(S(=O)(=O)N2CCCC2)cc1 was read as KCNQ2 inh inactive and KCNQ2 pot 0.34.
`Cc1cc(C)n(-c2nc3ccccc3c(=O)n2OCCOc2ccccc2)n1` gave KCNQ2 inh -5.6* and KCNQ2 pot -5.6.
CCc1ccc(-c2cc(C(F)(F)F)n3nc(C(=O)Nc4cnn(Cc5ccc(C)cc5)c4)cc3n2)s1 was read as KCNQ2 inh inactive.
`COc1ccc(NC(=O)COC(=O)C2CCC(C(C)(C)C)CC2)c([N+](=O)[O-])c1` (stereo not given) gave KCNQ2 inh inactive and KCNQ2 pot 0.05.
COc1cccc(OCC(O)CN2CCc3ccccc3C2)c1 (stereo not given) was read as KCNQ2 inh inactive and KCNQ2 pot 0.35.
`CCCCC(=O)Nc1ccc(NCc2ccc(C)s2)cc1` gave KCNQ2 inh inactive and KCNQ2 pot 30*.
Screening Cc1ccc(OC(=O)c2ccc(Cl)c([N+](=O)[O-])c2)cn1 returned KCNQ2 inh inactive and KCNQ2 pot 0.09.
`Nc1ccccc1C(=O)Nc1cccc2ccccc12` gave KCNQ2 inh inactive.
For Cc1cc(SCC(=O)c2cccs2)n2nc(C)c(-c3ccc(Cl)cc3)c2n1 the results were KCNQ2 inh inactive and KCNQ2 pot 2.4.
`Cc1cc(N2CCOCC2)nc(NCc2ccccc2)n1` gave KCNQ2 inh inactive and KCNQ2 pot 2.1.
Screening COc1cc([N+](=O)[O-])ccc1NC(=O)NCC1CCN(Cc2ccc(Cl)cc2)CC1 returned KCNQ2 inh -6.1* and KCNQ2 pot -6.1.
For O=C(Nc1nnc(CCc2ccccc2)s1)c1ccccc1F the results were KCNQ2 inh inactive.
`Cc1ccccc1C(=O)O/N=C/c1c(N2CCOCC2)n(C)c2ccccc12` gave KCNQ2 inh -7.6* and KCNQ2 pot -7.6.
Screening COc1cc(OC)cc(-c2cc3nc4c(c(N5CCN(c6ncccn6)CC5)n3n2)CCCC4)c1 returned KCNQ2 inh -6.2* and KCNQ2 pot -6.2.
CC(C)c1ccc(C(=O)NCCCN2CCOCC2)cc1 was read as KCNQ2 inh inactive.
Screening COC(=O)c1cc(=O)n(-c2ccc(C(F)(F)F)cc2)[nH]1 returned KCNQ2 inh inactive.
Screening COc1ccccc1N1CCN(c2ccc3cc(S(=O)(=O)N4CCCCC4)ccc3n2)CC1 returned KCNQ2 inh -5.6* and KCNQ2 pot -5.6.
Screening COc1ccc(C2NC(C(=O)O)Cc3c2[nH]c2ccccc32)cc1CN1CCN(c2ccc(F)cc2)CC1 (stereo not given) returned KCNQ2 inh -5.7* and KCNQ2 pot -5.7.
For CCOC(=O)C1=NN(C(=O)c2ccccc2)C(O)(c2ccc(C)cc2)C1 (stereo not given) the results were KCNQ2 inh inactive and KCNQ2 pot 3.8.
Screening C/C(=N\Nc1nc(C)cc(-c2ccccc2)n1)c1ccc(C)o1 returned KCNQ2 inh -6.1* and KCNQ2 pot -6.1.
CC(=O)N/C(=C/c1ccc([N+](=O)[O-])cc1)C(=O)O was read as KCNQ2 inh inactive and KCNQ2 pot 0.01.
O=C(Cc1ccc(Cl)c(Cl)c1)Nc1ccccc1N1CCOCC1 was read as KCNQ2 inh inactive and KCNQ2 pot 0.67.
`S=C(Nc1ccccc1Cl)N1CCCC(c2ccccc2)=N1` gave KCNQ2 inh -6.5* and KCNQ2 pot -6.5.
Screening COc1cc2c(cc1OC)C(c1ccc(-c3ccc(Cl)c(Cl)c3)o1)=NCC2 returned KCNQ2 inh -8.8* and KCNQ2 pot -8.8.
`CCc1nc2ccccc2c(=O)n1/N=C/c1ccc(OC)cc1` gave KCNQ2 inh inactive and KCNQ2 pot 0.3.
`COc1cc(C(=O)NC(=S)N(C)Cc2ccccc2)cc(OC)c1OC` gave KCNQ2 inh inactive.
Screening Cc1cc(C)c2sc(N(CCCN(C)C)C(=O)c3ccc(S(=O)(=O)N4CCCc5ccccc54)cc3)nc2c1 returned KCNQ2 inh -7.7* and KCNQ2 pot -7.7.
For CCn1ccnc1CN(C)Cc1cn(-c2cc(C)ccc2C)nc1-c1ccccc1 the results were KCNQ2 inh -8.2* and KCNQ2 pot -8.2.
Screening O=C(CNC(=O)c1ccccc1F)NCc1cccnc1 returned KCNQ2 inh inactive and KCNQ2 pot 1.1.
S=C(NCC1CCCO1)Nc1ccccc1 (stereo not given) was read as KCNQ2 inh inactive.
